Data on 14 compounds can be found in PubChem BioAssay (NCI).

What all share (assay): NCI-60 one-dose screen, 48 h (100 = growth as untreated, 0 = no growth, -100 = all killed)
What all share (details): 10 µM unless noted

Test [1] deals with HCT-15 colon.
For test [2], the system named is HT29 colon.
For test [3], the system named is SNB-75 CNS.
Test [4] concerns SNB-19 CNS.
The test system of test [5] is U251 CNS.
Test [6] relates to PC-3 prostate.
Test [7] relates to SK-MEL-5 melanoma.
Test [8] concerns LOX IMVI melanoma.
Test [9] deals with SK-MEL-28 melanoma.

The panel holds about 83,000 compounds, 20% with a hit somewhere; the sample as a whole holds those more often.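 Negative percent growth values reflect cell death: -40 means 40% of the cells present at the start died, and -100 means all died.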 Unmarked numbers belong to inactive results. Activity calls are given as the source filed them. How the source made its calls: active means growth percent below 10; inactive means the rest.

`COc1ccc2c(c1)c(-c1nc(-c3c[nH]c4ncccc34)cs1)cn2CCN`: the growth was 43.7% in [1]; 55.9% in test [2]; 56.6% in test [3]; 79.4% in test [4]; 66.7% in test [5]; 42.8% in test [6]. In addition, the values for the growth in test [7], in test [8] and in [9] were 72.9%, 66% and 100%, respectively.
Regarding `O=S(=O)(NCCNc1cc(-c2cn(-c3ccccc3)nc2-c2cccc(O)c2)ccn1)c1ccc(Cl)cc1`, the growth in test [1] is 7.32% (active); in test [2], 0.572% (active); in test [3], 53.8%; in test [4] it was 47.7%; in test [5] it was 22.1%; in test [6], 14.9%. For the same compound, the growth in test [7] was 15.5%; in [8], 30%.
`COc1ccc2c(c1)c(-c1nc(-c3c[nH]c4ncccc34)cs1)cn2CCNC(=O)OC(C)(C)C`: the growth in [1] is 54.6%; in test [2], 71.3%; in test [3], 68.2%; in test [4], 93%; in test [5], 69.1%; in test [6], 31.8%. The growth in test [7] was 54.2%; in test [8], 71.9%; in test [9], 88.1%.
In the case of `O=C(/C(=C(\C(=O)c1ccccc1)c1ccccc1)c1ccccc1)c1ccccc1`, the growth in test [1] was 24%; in [2], 37.6%; in test [3], 72.8%; in [4], 74%; in test [5] it was 47.3%; in test [6], 30%. Besides, the growth is 59.5% in test [7], 64.6% in test [8] and 89.8% in [9].
As for `O=S(=O)(NCCNc1cc(-c2cn(-c3ccccc3)nc2-c2cccc(O)c2)ccn1)c1ccc(F)cc1`, the growth in [1] was 6.55% (active); in [2], 1.75% (active); in [3], 45.6%; in test [4] it was 46.5%; in test [5], 17.4%; in test [6] it was 15.1%. Besides, the growth was -12% (active) in [7] and 27.7% in [8].
Consider `O=C1CCC/C=C\C[C@H]2C=C(Cl)C(=O)/C2=C/C[C@H](CCCCC(F)(F)F)OC(=O)CCC/C=C\C[C@H]2C=C(Cl)C(=O)/C2=C/C[C@H](CCCCC(F)(F)F)O1`, for which the growth is 1.46% [7.5 µM] (active) in test [1]; -50.5% [7.5 µM] (active) in test [2]; -1.55% [7.5 µM] (active) in [3]; -37.9% [7.5 µM] (active) in test [4]; -67.7% [7.5 µM] (active) in [5]; -44.8% [7.5 µM] (active) in test [6]. The growth is -94.1% [7.5 µM] (active) in [7], -80.2% [7.5 µM] (active) in test [8] and -52.6% [7.5 µM] (active) in [9].
For `Cn1cnc2c1c(=O)n(CCC(=O)Nc1ccc(F)cc1)c(=O)n2C`, the growth is 104% in [1]; 86.6% in test [2]; 94.6% in [3]; 105% in test [4]; 96.2% in test [5]; 91.1% in test [6]. Moreover, the growth was 107% in test [7], 102% in test [8] and 110% in [9].
Regarding `COc1ccc(C2C(C#N)=C(N)Oc3c2sc2c(F)cccc32)cc1` (stereo not drawn), the growth in test [1] is 24.4%; in test [2] it was 7.77% (active); in test [3], 3.73% (active); in test [4] it was 22.8%; in test [5], 24.2%; in [6], 15.7%. The growth in [7] was 22.5%; in test [8], 29.9%; in test [9] it was 60.5%.
`CC/C(=N/NC(N)=O)c1ccccc1`: the growth was 91.2% in test [1]; 104% in test [2]; 98% in test [3]; 108% in test [4]; 102% in test [5]; 102% in test [6]. Also, the growth in [7] was 102%; in test [8] it was 99%; in test [9] it was 101%.
For `O=C(CCCCCn1c2ccccc2c2c3c(c4c5ccccc5[nH]c4c21)C(=O)N(O)C3=O)N1CCOCC1`, the growth in test [1] was 49.2%; in test [2] it was 0.235% (active); in test [3], 87%; in test [4], 47.3%; in test [5], 33.9%; in [6], 26.5%. For the same compound, the figures for the growth in test [7] and in [8] were 0.765% (active) and -16.8% (active), respectively.
Turning to `COc1ccc(C2(Cl)c3ccccc3N(c3ccccc3)c3ccccc32)cc1`, the growth in test [1] is 8.52% (active); in test [2], 3.7% (active); in [3], 3.72% (active); in test [4], 6.63% (active); in [5], -87.5% (active); in test [6] it was -24.4% (active). Moreover, the growth in test [7] is -87.3% (active); in test [8] it was -84.3% (active); in test [9], -74.7% (active).
Consider `C[C@]12CC[C@@H]3c4ccc(O)cc4CC[C@H]3[C@@H]1C[C@H](O)[C@@H]2O`, for which the growth was 97.3% in test [1]; 109% in test [2]; 82% in [3]; 102% in test [4]; 100% in [5]; 92.4% in test [6]. In addition, the figures for the growth in test [7], in [8] and in test [9] were 94.1%, 92.4% and 96.5%, respectively.
As for `Fc1ccc(Nc2nnc(-c3ccc(Cl)cc3)o2)cc1`, the growth in [1] was 98.4%; in test [2], 94.7%; in test [3], 102%; in test [4], 101%; in test [5], 92.1%; in test [6] it was 86.7%. Also, the values for the growth in test [7], in test [8] and in test [9] were 99.8%, 108% and 106%, respectively.
As for `Cc1cc(N(CCCNc2ccnc3cc(Cl)ccc23)Cc2ccco2)nc(Cl)n1`, the growth in test [1] is 48.5%; in [2], 22.1%; in test [3] it was 66%; in test [4], 75.1%; in test [5], 60.7%; in test [6], 49%. Moreover, the growth in [7] was -8.23% (active); in test [8], 42.2%; in [9], 77.7%.
